We go through 37 compounds from PubChem BioAssay (Tox21).

Results filed as inconclusive are left out. Active and inactive are the calls of the source. Unless noted, calls follow the shape of the full dose curve.
% is scaled to controls: 0 for no effect and ±100 for the full control effect.

One test can be described thus: qHTS assay to identify small molecule agonists of the NFkB signaling pathway - cell viability counter screen (AID 1159515). Also: nearly all actives have a fitted effect of over 55% in size. The conditions noted are these: NFkB-bla ME-180 viability, CellTiter-Glo luminescence, 5 h; series mostly up to 61 µM; activity, negative = cytotoxic: at the top concentration. In short, it runs like this:
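NFkB-bla ME-180 cells, 2,000/well, were plated overnight at 37 C, 5% CO2, then exposed to compounds in DMSO for 5 hr. After the bla FRET read, CellTiter-Glo was added to the same wells; luminescence was read after 30 min at room temperature.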
On the technique in general: In qHTS, concentration-response curves come from the screen itself.
Consider `CC(=O)OC1CCCCC1C(C)(C)C` (stereo unspecified), for which the “activity, negative = cytotoxic” value was -0.532% (inactive).

Turning to `O=C=NCC1CCCC(CN=C=O)C1` (stereo unspecified), the “activity, negative = cytotoxic” value was -2.04% (inactive).

As for `COS(=O)(=O)O`, the “activity, negative = cytotoxic” value was -1.48% (inactive).

For the compound `CC(C)NCC(O)c1ccc2ccccc2c1` (stereo unspecified), the “activity, negative = cytotoxic” value was -4.48% (inactive).

In the case of `COc1nc(N)nc2nc[nH]c12`, the “activity, negative = cytotoxic” value was -12.2% (inactive).

Regarding `O=C1CCCCO1`, the “activity, negative = cytotoxic” value was -9.79% (inactive).

On to `CCCCOC(=O)[C@H](C)O`, for which the “activity, negative = cytotoxic” value is -4.07% (inactive).

For the compound `CCc1occc(=O)c1O`, the “activity, negative = cytotoxic” value is 2.42% (inactive).

On to `Nc1nnnn1-c1ccccc1`, for which the “activity, negative = cytotoxic” value is 5.31% (inactive).

With `COc1cc(/C=C/C(N)=O)cc(OC)c1OC`, the “activity, negative = cytotoxic” value is 1.99% (inactive).

Consider `CN(C)CCOC(=O)C(c1ccccc1)C1(O)CCCC1` (stereo unspecified), for which the “activity, negative = cytotoxic” value is 0.484% (inactive).

Take `Cn1c(=O)c2[nH]c(Br)nc2n(C)c1=O`: the “activity, negative = cytotoxic” value was 1.57% (inactive).

For `C=CC/C=C/C`, the “activity, negative = cytotoxic” value is 11.7% [at 78.8 µM] (inactive).

Turning to `C=CC(=O)CCCCC`, the “activity, negative = cytotoxic” value is 7.52% [at 78.8 µM] (inactive).

Consider `CN(C)C(C)(C)CO`, for which the “activity, negative = cytotoxic” value was -9.33% (inactive).

For `O=C(CN1CCNCC1)NC1CCCCC1`, the “activity, negative = cytotoxic” value was -3.63% (inactive).

`CCCCCCCCCCOC(C)=O`: the “activity, negative = cytotoxic” value is 2.39% (inactive).

On to `CC(=O)OCC(=O)Nc1cc(C#N)cc(NC(=O)COC(C)=O)c1Cl`, for which the “activity, negative = cytotoxic” value is 0.865% (inactive).

With `CC1(C)Cc2cccc(N)c2O1`, the “activity, negative = cytotoxic” value was 6.74% (inactive).

`Cc1ccccc1C(N)=O`: the “activity, negative = cytotoxic” value was 12.8% (inactive).

With `Fc1ccccc1`, the “activity, negative = cytotoxic” value was 0.2% [at 78.8 µM] (inactive).

As for `CCC(C)C(=O)OCCc1ccccc1` (stereo unspecified), the “activity, negative = cytotoxic” value was -11% (inactive).

With `CSc1cnccn1`, the “activity, negative = cytotoxic” value is -0.869% (inactive).

With `CCCCCCCCCOC(=O)c1ccccc1C(=O)OCCCCCCCCC`, the “activity, negative = cytotoxic” value is -15.9% (inactive).

With `CCn1cc(C(=O)O)c(=O)c2cnc(N3CCCC3)nc21`, the activity, negative = cytotoxic is -27.6% [at 6.95 µM] (inactive).

For `CC12CCC(C1)C(C)(C)C2O` (stereo unspecified), the “activity, negative = cytotoxic” value is 0.392% (inactive).

Turning to `COc1ccc(CCO)cc1`, the “activity, negative = cytotoxic” value was 8.63% (inactive).

On to `CC(C)Cn1cnc2c1c(=O)n(C)c(=O)n2C`, for which the “activity, negative = cytotoxic” value was 5.08% (inactive).

For `C=CCCCCCCCC`, the “activity, negative = cytotoxic” value is 12.1% [at 78.8 µM] (inactive).

As to `OCC1(CO)COCOC1`, the “activity, negative = cytotoxic” value was 9.97% (inactive).

Turning to `CC(C)[C@H]1CC[C@H](C)C[C@@H]1O`, the “activity, negative = cytotoxic” value was -2.4% [at 78.8 µM] (inactive).

Take `O=NN(CCCl)C(=O)NC1CCCCC1`: the “activity, negative = cytotoxic” value was 14.9% (inactive).

The nature of a further test: qHTS assay to identify small molecule agonists of the endoplasmic reticulum stress response signaling pathway (AID 1159516; active = well fitted activation curve with a large enough effect in the signal ratio in the repeat runs, not every such curve was filed as active; the % refers to the signal ratio). The following applies: ESRE-bla HeLa, ER stress beta-lactamase reporter, 5 h; series mostly up to 61 µM; activation: at the top concentration. In short, it runs like this:
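CellSensor ESRE-bla HeLa cells, carrying a beta-lactamase reporter driven by the ER stress response element, were plated overnight and exposed to compounds for 5 hr at 37 C. Reporter activity was read as FRET substrate fluorescence after 2 hr at room temperature.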
As for `CC(=O)OC1CCCCC1C(C)(C)C` (stereo unspecified), the “activation” value is -0.675% (inactive).

In the case of `O=C=NCC1CCCC(CN=C=O)C1` (stereo unspecified), the “activation” value is 0% (inactive).

Consider `COS(=O)(=O)O`, for which the “activation” value is 0.847% (inactive).

Consider `CC(C)NCC(O)c1ccc2ccccc2c1` (stereo unspecified), for which the “activation” value is -0.423% (inactive).

As to `CCC(C(=O)OCCN1CCOC(c2ccccc2)C1C)c1ccccc1` (stereo unspecified), the “activation” value is -0.328% (inactive).

Consider `COc1nc(N)nc2nc[nH]c12`, for which the “activation” value is -0.872% (inactive).

For the compound `CC1(C)[C@H]2CC[C@](C)(C2)[C@H]1O`, the “activation” value was -1.94% [at 78.8 µM] (inactive).

Regarding `O=C1CCCCO1`, the “activation” value was 4.6% (inactive).

Consider `CCCCOC(=O)[C@H](C)O`, for which the “activation” value is -0.565% (inactive).

With `CCc1occc(=O)c1O`, the “activation” value was -0.755% (inactive).

Regarding `Nc1nnnn1-c1ccccc1`, the “activation” value is 2.43% (inactive).

For the compound `Cc1ccc2c(c1)C(=O)c1ccccc1C2=O`, the “activation” value is -3.35% (inactive).

Consider `NCc1ccc(S(N)(=O)=O)cc1`, for which the “activation” value is 0% (inactive).

For the compound `COc1cc(/C=C/C(N)=O)cc(OC)c1OC`, the “activation” value is 0.564% (inactive).

With `CN(C)CCOC(=O)C(c1ccccc1)C1(O)CCCC1` (stereo unspecified), the “activation” value is 4.14% (inactive).

As to `Cn1c(=O)c2[nH]c(Br)nc2n(C)c1=O`, the “activation” value is -0.0539% (inactive).

On to `C=CC/C=C/C`, for which the “activation” value is 1.73% [at 78.8 µM] (inactive).

`C=CC(=O)CCCCC`: the “activation” value was -2.06% [at 78.8 µM] (inactive).

Turning to `CN(C)C(C)(C)CO`, the “activation” value is 0.211% (inactive).

As to `O=C(CN1CCNCC1)NC1CCCCC1`, the “activation” value was 2.43% (inactive).

For `CCCCCCCCCCOC(C)=O`, the “activation” value is -3.31% (inactive).

`CC(=O)OCC(=O)Nc1cc(C#N)cc(NC(=O)COC(C)=O)c1Cl`: the “activation” value is -0.546% (inactive).

As to `CC1(C)Cc2cccc(N)c2O1`, the “activation” value is -0.803% (inactive).

On to `Cc1ccccc1C(N)=O`, for which the “activation” value was 1.9% (inactive).

As for `Fc1ccccc1`, the “activation” value was 1.03% [at 78.8 µM] (inactive).

Take `CCC(C)C(=O)OCCc1ccccc1` (stereo unspecified): the “activation” value was 0.0495% (inactive).

`CSc1cnccn1`: the “activation” value is 2.33% (inactive).

Turning to `CCCCCCCCCOC(=O)c1ccccc1C(=O)OCCCCCCCCC`, the “activation” value is 2.81% (inactive).

`CCn1cc(C(=O)O)c(=O)c2cnc(N3CCCC3)nc21`: the activation is 1.19% [at 6.95 µM] (inactive).

For `CC12CCC(C1)C(C)(C)C2O` (stereo unspecified), the “activation” value is 7.74% (inactive).

As to `COc1ccc(CCO)cc1`, the “activation” value was 0.508% (inactive).

With `CC(C)Cn1cnc2c1c(=O)n(C)c(=O)n2C`, the “activation” value was 0.279% (inactive).

Turning to `CCN(CC)CCN`, the “activation” value is 2.06% (inactive).

For `C=CCCCCCCCC`, the “activation” value is 1.4% [at 78.8 µM] (inactive).

On to `OCC1(CO)COCOC1`, for which the “activation” value was 5.83% (inactive).

On to `CC(C)[C@H]1CC[C@H](C)C[C@@H]1O`, for which the “activation” value is 0.0556% [at 78.8 µM] (inactive).

For `O=NN(CCCl)C(=O)NC1CCCCC1`, the “activation” value is -3.85% (inactive).

A further test in a line: qHTS assay to identify small molecule agonists of the endoplasmic reticulum stress response signaling pathway - cell viability counter screen (AID 1159517). Also: nearly all actives have a fitted effect of over 50% in size. The conditions noted are these: ESRE-bla HeLa viability, CellTiter-Glo luminescence, 5 h; series mostly up to 61 µM; activity change, negative = cytotoxicity: at the top concentration. In short, it runs like this:
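HeLa cells carrying an ESRE-driven beta-lactamase reporter receive compound for 5 hr at 37 C. Cell viability is then gauged with CellTiter-Glo by luminescence, 30 min at room temperature.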
As to `CCC(C(=O)OCCN1CCOC(c2ccccc2)C1C)c1ccccc1` (stereo unspecified), the “activity change, negative = cytotoxicity” value was 0.729% (inactive).

Consider `CC1(C)[C@H]2CC[C@](C)(C2)[C@H]1O`, for which the “activity change, negative = cytotoxicity” value is 13.7% [at 78.8 µM] (inactive).

For the compound `Cc1ccc2c(c1)C(=O)c1ccccc1C2=O`, the “activity change, negative = cytotoxicity” value is -1.89% (inactive).

Consider `NCc1ccc(S(N)(=O)=O)cc1`, for which the “activity change, negative = cytotoxicity” value is 10.8% (inactive).

With `COc1ccc(CCO)cc1`, the “activity change, negative = cytotoxicity” value is 2.1% (inactive).

For `CCN(CC)CCN`, the “activity change, negative = cytotoxicity” value is 10% (inactive).

The next test in a line: qHTS assay to identify small molecule antagonists of the retinoid-related orphan receptor gamma (ROR-gamma) signaling pathway - cell viability counter screen (AID 1159520; active = well fitted cell-killing curve with a large enough effect in the repeat runs; also: nearly all actives have a fitted effect of over 50% in size). The following applies: Tet-on RORgamma CHO cells viability, ATP luminescence, 16 h; series mostly up to 92.4 µM; activity, negative = cytotoxicity: at the top concentration. A digest of the protocol:
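Cytotoxicity was read from cellular ATP (CellTiter-Glo luminescence) after 16 hr at 37 C with 1 uM doxycycline induction. The inducer was added 2 hr after compound transfer to Tet-on ROR gamma CHO cells.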
For the compound `CC(=O)OC1CCCCC1C(C)(C)C` (stereo unspecified), the “activity, negative = cytotoxicity” value is 3.53% (inactive).

For `COS(=O)(=O)O`, the “activity, negative = cytotoxicity” value was -0.264% (inactive).

For `CC(C)NCC(O)c1ccc2ccccc2c1` (stereo unspecified), the “activity, negative = cytotoxicity” value was 1.77% [at 42.5 µM] (inactive).

Regarding `CCC(C(=O)OCCN1CCOC(c2ccccc2)C1C)c1ccccc1` (stereo unspecified), the “activity, negative = cytotoxicity” value was 0.278% [at 42.5 µM] (inactive).

For `COc1nc(N)nc2nc[nH]c12`, the “activity, negative = cytotoxicity” value was 1.32% (inactive).

Turning to `CC1(C)[C@H]2CC[C@](C)(C2)[C@H]1O`, the “activity, negative = cytotoxicity” value is 10.4% (inactive).

Regarding `O=C1CCCCO1`, the “activity, negative = cytotoxicity” value is -3.82% (inactive).

With `CCCCOC(=O)[C@H](C)O`, the “activity, negative = cytotoxicity” value is 4.57% (inactive).

With `CCc1occc(=O)c1O`, the “activity, negative = cytotoxicity” value was 1.65% (inactive).

As for `Nc1nnnn1-c1ccccc1`, the “activity, negative = cytotoxicity” value was 0.608% [at 42.5 µM] (inactive).

`Cc1ccc2c(c1)C(=O)c1ccccc1C2=O`: the “activity, negative = cytotoxicity” value is 0.794% (inactive).

With `NCc1ccc(S(N)(=O)=O)cc1`, the “activity, negative = cytotoxicity” value was 4.11% [at 42.5 µM] (inactive).

Consider `COc1cc(/C=C/C(N)=O)cc(OC)c1OC`, for which the “activity, negative = cytotoxicity” value was 2.88% [at 42.5 µM] (inactive).

For `CN(C)CCOC(=O)C(c1ccccc1)C1(O)CCCC1` (stereo unspecified), the “activity, negative = cytotoxicity” value was 1.15% [at 42.5 µM] (inactive).

In the case of `Cn1c(=O)c2[nH]c(Br)nc2n(C)c1=O`, the “activity, negative = cytotoxicity” value was 0.332% [at 42.5 µM] (inactive).

Consider `CN(C)C(C)(C)CO`, for which the “activity, negative = cytotoxicity” value was 0.177% (inactive).

As to `O=C(CN1CCNCC1)NC1CCCCC1`, the “activity, negative = cytotoxicity” value is -2% [at 42.5 µM] (inactive).

In the case of `CC(=O)OCC(=O)Nc1cc(C#N)cc(NC(=O)COC(C)=O)c1Cl`, the “activity, negative = cytotoxicity” value is 0.126% [at 42.5 µM] (inactive).

`Cc1ccccc1C(N)=O`: the “activity, negative = cytotoxicity” value is -0.545% (inactive).

`CCC(C)C(=O)OCCc1ccccc1` (stereo unspecified): the “activity, negative = cytotoxicity” value was 1.35% (inactive).

`CSc1cnccn1`: the “activity, negative = cytotoxicity” value is 8.6% (inactive).

Turning to `CC12CCC(C1)C(C)(C)C2O` (stereo unspecified), the “activity, negative = cytotoxicity” value is 2.76% (inactive).

As for `CC(C)Cn1cnc2c1c(=O)n(C)c(=O)n2C`, the “activity, negative = cytotoxicity” value was 3.51% [at 42.5 µM] (inactive).

As for `CCN(CC)CCN`, the “activity, negative = cytotoxicity” value was 0.53% [at 42.5 µM] (inactive).

Take `C=CCCCCCCCC`: the “activity, negative = cytotoxicity” value was 3.47% (inactive).

As for `O=NN(CCCl)C(=O)NC1CCCCC1`, the “activity, negative = cytotoxicity” value was -8.37% [at 42.5 µM] (inactive).
